Results on 36 compounds are retold here after ChEMBL document CHEMBL3433997, “St. Jude Leishmania screening dataset” (2016).

Holding throughout (format): functional
For experiment [1], the target named is Solute carrier family 2, facilitated glucose transporter member 1 (Homo sapiens) (UniProt P11166). The experiment is described as follows: ST_JUDE_LEISH: Cytotoxicity at 2uM final concentration against transgenic Leishmania Mexicana promastigotes LmGLUT1 that are glucose transport deficient and complemented with the human glucose transporter GLUT1. Activity is measured by DNA content using SYBR green in vitro.
Chain of Solute carrier family 2, facilitated glucose transporter member 1 (Homo sapiens) (P11166 whole entry): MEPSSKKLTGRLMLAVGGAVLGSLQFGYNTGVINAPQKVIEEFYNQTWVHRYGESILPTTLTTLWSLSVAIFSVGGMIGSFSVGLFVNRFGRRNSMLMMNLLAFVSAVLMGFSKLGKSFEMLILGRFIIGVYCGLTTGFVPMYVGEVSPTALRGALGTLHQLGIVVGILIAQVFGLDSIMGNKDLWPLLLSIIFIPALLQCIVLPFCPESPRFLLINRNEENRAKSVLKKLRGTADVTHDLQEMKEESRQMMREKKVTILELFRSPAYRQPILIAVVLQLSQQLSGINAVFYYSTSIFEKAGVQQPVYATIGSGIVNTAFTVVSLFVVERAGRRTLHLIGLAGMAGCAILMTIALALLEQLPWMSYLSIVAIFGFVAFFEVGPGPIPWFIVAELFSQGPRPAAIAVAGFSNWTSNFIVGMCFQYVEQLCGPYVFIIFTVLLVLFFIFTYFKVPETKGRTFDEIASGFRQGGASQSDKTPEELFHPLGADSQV

In experiment [2] the target is Hexose transporter 1 (Plasmodium falciparum) (UniProt O97467). Kind of experiment: ST_JUDE_LEISH: Cytotoxicity at 2uM final concentration against transgenic Leishmania Mexicana promastigotes LmPfHT that are glucose transport deficient and complemented with the Plasmodium falciparum hexose transporter. Activity is measured by DNA content using SYBR green in vitro.
Experiment [3] concerns the target Glucose transporter (Leishmania mexicana) (UniProt O61059). The experiment is described as follows: ST_JUDE_LEISH: Cytotoxicity at 2uM final concentration against transgenic Leishmania Mexicana promastigotes LmGT2 that are glucose transport deficient and complemented with the L. Mexicana glucose transporter 2. Activity is measured by DNA content using SYBR green in vitro.

Molecules are shown by their SMILES.

For `COC(=O)CC[C@H](NC(=O)[C@H](C)NC(=O)OC(C)(C)C)C(=O)OC`, the inhibition was 4.67% in experiment [1], 0.48% in experiment [2] and 0.89% in experiment [3].
Regarding `COc1ccc2[nH]ccc(=NN=Cc3cccnc3)c2c1`, the inhibition in experiment [1] is 1.08%; in experiment [2] it was -2.41%; in experiment [3], 1.2%.
Taken in the same sequence, the figures for `CC(C)(C)SC1SC(SC(C)(C)C)C(OC(=O)c2ccccc2)C(OC(=O)c2ccccc2)C1OC(=O)c1ccccc1` (stereo not drawn) were -0.52%, -0.69% and -0.49%.
For `COc1ccccc1CNC(=O)c1cc(C2CC2)nc2c1cnn2C(C)C` the same measures were 15.2%, 11.5% and 8.12%.
Regarding `Cc1noc(C)c1-c1ccc2c(Nc3ccccc3C(C)(C)C)c(C(=O)NC3CCCC3)cnc2c1`, the figures for the inhibition in experiment [1], in experiment [2] and in experiment [3] were 2.07%, 1.46% and -0.58%, respectively.
For `CC(Oc1ccc(Cl)cc1)C(=O)NCCC1CCN(CCCCCNC(=O)/C=C/c2ccc(Cl)c(Cl)c2)CC1` (stereo not drawn) the same measures were 2.73%, 1.37% and 0.04%.
For `Cn1c(N)c(C(=O)CSc2nnc(-c3cccs3)n2Cc2ccccc2)c(=O)n(C)c1=O` the same measures were 10.1%, 8.98% and 8.86%.
For `CC(C)NCc1ccc(-c2ccc(NC(=O)c3ccc(C#N)cc3)cc2)cc1` the same measures were 3.05%, 3.73% and 4.89%.
For the compound `Cc1cc2nc(-c3ccc(OCC(=O)NCc4cccc(C(F)(F)F)c4)cc3)[nH]c2cc1C`, the inhibition was -2.75% in experiment [1], -1.2% in experiment [2] and -1.65% in experiment [3].
For `CCc1c(C(=O)NC2CCC(N3CCC(c4ccccc4C)CC3)CC2)[nH]c2ccc(OC)cc12` (stereo not drawn) the same measures were 0.2%, -0.58% and -0.08%.
Taken in the same sequence, the figures for `CN1CC(c2ccccc2)c2cc(O)c(CN3CCCCC3)cc2CC1Cc1ccccc1` (stereo not drawn) were 9.54%, 7.19% and 6.78%.
Taken in the same sequence, the figures for `COc1ccc2nccc([C@@H](O)CN3CCC(NC(=O)/C(=C/c4ccccc4)c4ccc(-c5ccccc5)cc4)CC3)c2c1` were 1.6%, 0.83% and 0.6%.
With `COc1ccc(CCNCCCCCCNCCc2ccc(OC)c(OC)c2Cl)c(Cl)c1OC`, the inhibition was 0.05% in experiment [1], -0.34% in experiment [2] and 0.35% in experiment [3].
Turning to `COc1ccccc1C(=O)Nc1cccc(N2CCC(NCc3ccc(-n4cccn4)cc3)CC2)c1`, the inhibition came to 9.93% in experiment [1], 10.7% in experiment [2] and 5.84% in experiment [3].
`COc1cc2nc(NCC3CCCCC3)nc(NCc3ccccc3)c2cc1OC`: the inhibition was found to be 3.26% in experiment [1], 4.81% in experiment [2] and 0.32% in experiment [3].
Taken in the same sequence, the figures for `O=C(Nc1ccc(-c2cccc(-c3nc4cc(C(F)(F)F)ccc4[nH]3)c2)cc1)c1ccncc1` were 0.97%, 1.99% and 1.87%.
Take `CC1CCc2sc(-c3nnc(SC(C)C(=O)N4CCCC4)o3)cc2C1` (stereo not drawn): the inhibition is 2.14% in experiment [1], 1.29% in experiment [2] and -4.77% in experiment [3].
Taken in the same sequence, the figures for `CC1(C)N=C(N)N=C(N)N1c1ccc(Br)cc1` were 0.61%, 1.29% and 3.63%.
For `OC(CNCc1ccccc1OCc1ccccc1)c1cccc(Br)c1` (stereo not drawn) the same measures were 4.31%, 4.13% and 2.24%.
Taken in the same sequence, the figures for `COc1ccc(CN(C)CCCOc2ccc(NC(=O)c3cccc4c(=O)c5cccc(F)c5[nH]c34)cc2)cc1OC` were 4.27%, 3.24% and 3.1%.
In the case of `CC(C)CNCc1cccc(-c2ccc(CN(CCCN3CCN(C)CC3)C(=O)CCC3CCCC3)cc2)c1`, the inhibition was found to be 38.9% in experiment [1], 56.9% in experiment [2] and 9.11% in experiment [3].
For `CC1(C)NC(N)=NC(=N)N1OCCCO` the same measures were -0.7%, -0.74% and -1.67%.
For `O=c1cc(NCCCNCc2cccc(Oc3ccccc3)c2)[nH]c2ccccc12` the same measures were 4.28%, 2.68% and 3.25%.
Taken in the same sequence, the figures for `CC(Oc1ccc(Cl)cc1)C(=O)Nc1cc(C(F)(F)F)ccc1N1CCOCC1` (stereo not drawn) were 8.02%, 10.4% and 6.86%.
With `Cc1ccc(CNC(=O)c2cnc(N3CCN(c4ccncc4)CC3)c(Cl)c2)cc1`, the inhibition in experiment [1] is 4.68%; in experiment [2], 6.64%; in experiment [3], 3.12%.
Taken in the same sequence, the figures for `Nc1nc(N)c2c(Sc3ccccc3)cccc2n1` were 3.38%, 3.48% and 2.7%.
Taken in the same sequence, the figures for `CO/C(=C\C=C\c1cc2cc(Cl)c(Cl)cc2[nH]1)C(=O)NCCCN1CCN(c2cccc(Cl)c2)CC1` were -1.14%, -0.72% and -1.82%.
Taken in the same sequence, the figures for `Cc1noc(-c2ccc3c(c2)CCN(CCC2CCC(NC(=O)c4cc5ccccc5[nH]4)CC2)CC3)n1` (stereo not drawn) were 2.93%, 2.28% and 1.98%.
For `Cc1cc2c(cc1C(F)(F)F)N(C(=O)Nc1cnc(OCCN(C)C)c(C(F)(F)F)c1)CC2`, the inhibition in experiment [1] came to 7.92%; in experiment [2] it was 6.97%; in experiment [3], 6.3%.
Taken in the same sequence, the figures for `CC1(C)S(=O)(=O)CC(O)CS1(=O)=O` were 3.87%, 3.02% and 2.49%.
Taken in the same sequence, the figures for `CCOC(=O)c1c(NC(NC(=O)c2ccc(C(C)(C)C)cc2)C(Cl)(Cl)Cl)sc2c1CCCC2` (stereo not drawn) were 10.5%, 8.72% and 9.68%.
For `O=c1c2ccccc2[nH]c2cc(Cl)ccc12` the same measures were 5.11%, 7.05% and 0.77%.
On to `CS(=O)(=O)c1cccc(-c2cnc3[nH]cc(-c4ccc(C(=O)O)cc4)c3c2)c1`, for which the inhibition in experiment [1] is 1.01%; in experiment [2], -0.81%; in experiment [3], 1.75%.
For `O=c1cc(NCCCNCc2cccc(OC(F)(F)F)c2)[nH]c2ccccc12` the same measures were 2.97%, -3.41% and 4.57%.
For `O=C(Oc1ccc(C2CNCCc3c2cc(OC(=O)c2ccc(O)cc2)c(OC(=O)c2ccc(O)cc2)c3Cl)cc1)c1ccc(O)cc1` (stereo not drawn) the same measures were 4.39%, 5.32% and 4.76%.
With `CC(C)c1ccc(NC(=O)N2CCc3ccc(OCCN(C(C)C)C(C)C)cc32)c(Br)c1`, the inhibition in experiment [1] is -3.12%; in experiment [2] it was 0.76%; in experiment [3], 1.63%.

In general, inhibition refers to the change of the read-out against control, counted positive when it falls.
